Experimental data from ChEMBL document CHEMBL3988442, “University of Dundee, Small-Polar-MMV Screening Library” (2021).

These compounds were tested against T1, Tyrosyl-tRNA synthetase, putative (Trypanosoma cruzi (strain CL Brener)) (UniProt Q4DSP6) (assay: Trypanosoma cruzi tyrosyl tRNA synthetase (TcYRS) _High Tyrosine SOP). Details: 30 µM.
T1 sequence (whole entry): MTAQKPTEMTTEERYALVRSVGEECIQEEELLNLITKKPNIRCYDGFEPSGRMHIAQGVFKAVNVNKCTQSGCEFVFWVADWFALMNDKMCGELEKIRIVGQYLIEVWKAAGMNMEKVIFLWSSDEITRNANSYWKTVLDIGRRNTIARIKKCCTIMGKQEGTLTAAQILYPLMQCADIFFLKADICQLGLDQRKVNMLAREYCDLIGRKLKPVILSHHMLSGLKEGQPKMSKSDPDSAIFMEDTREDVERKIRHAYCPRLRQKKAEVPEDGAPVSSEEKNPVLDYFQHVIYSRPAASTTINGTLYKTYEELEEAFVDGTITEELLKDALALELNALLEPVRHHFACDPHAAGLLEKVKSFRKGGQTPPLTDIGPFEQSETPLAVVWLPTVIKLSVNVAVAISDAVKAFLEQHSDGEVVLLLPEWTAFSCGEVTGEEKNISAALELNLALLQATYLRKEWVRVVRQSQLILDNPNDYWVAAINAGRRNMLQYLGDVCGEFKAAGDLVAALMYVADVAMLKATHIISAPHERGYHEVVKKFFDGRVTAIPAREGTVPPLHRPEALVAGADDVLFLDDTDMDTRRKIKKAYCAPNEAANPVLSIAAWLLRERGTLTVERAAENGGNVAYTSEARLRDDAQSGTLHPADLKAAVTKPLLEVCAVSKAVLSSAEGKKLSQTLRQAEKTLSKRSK
Assay type: functional
Design: scale not given: in the data most compounds retested in dose-response had high values

SMILES | Percent Effect [%]
O=C(NCCNc1ncccn1)N1CCN(Cc2cccnc2)CC1 | 7.39
CC(C)N1CCC(N2CCN(C3CCC3)CC2CCO)CC1 (stereo not given) | 2.1
COc1ccc(CN2CCCC(Cn3nc(C)nc3C)C2)cc1F (stereo not given) | -2.08
Cc1cnn(CCCNC(=O)N2CCCCC(N3CCCC3)C2)c1 (stereo not given) | 8.33
CCn1cc(NC(=O)NCC(c2cccs2)N(C)C)cn1 (stereo not given) | 5.39
c1cnn(Cc2cn3c(n2)CN(Cc2nccs2)CC3)c1 | 9.52
CCc1noc(C2CCN(C(=O)CCn3nc(C)cc3C)CC2)n1 | 8.6
CC(C#N)CSc1ccccc1NCC(=O)Nc1ccc(F)cc1 (stereo not given) | -8.6
CCc1nc(CN2CCCC(NCc3nnc(C4CC4)o3)C2)no1 (stereo not given) | 11.4
CCc1ccc(CCC(=O)N2CCOCC2c2ncon2)cc1 (stereo not given) | -0.99
CC(=O)N1CCN(c2cc(C3CN(C)CCO3)nc(C)n2)CC1 (stereo not given) | 5.38
CN(C)CC1CSCCCN1C(=O)Nc1ccc(C(C)(C)C)cc1 (stereo not given) | 4.23
Cc1n[nH]c(C2CN(C(=O)c3ccco3)CCO2)n1 (stereo not given) | 6.38
Clc1ccccc1C1(c2ccnc(CC3CC3)n2)CCNCC1 | 8.6
Cc1cc2cc(C(=O)N[C@@H]3CC[C@@H](N4CCOCC4)[C@@H]3O)ccc2o1 | 5.38
CC(C)c1nnc2n1CCN(CC(=O)Nc1nncs1)C2 | 2.86
CCc1noc(C)c1C(=O)N1CCCC1c1c(C)nn(C)c1OC (stereo not given) | 1.48
COc1cc(C)nc(N2CCN(C(=O)c3ccc[nH]3)CC2)n1 | 1.48
O=C(NCc1cccnc1)C1CC(=O)N(CC2CC2)C1 (stereo not given) | 4.76
Fc1ccc(CN2CCO[C@H]3[C@H](OCC4CC4)CC[C@@H]32)cc1 | 2.08
